# High-throughput results from PubChem.
# sEH inhibitor: blocks human soluble epoxide hydrolase activity; AID 707; inhibition, % at 2 µM; actives 0.34% (n = 91,000); recombinant human sEH enzymatic activity assay; in the data active = inhibition above about 80%
# Target sequence (P34913 whole entry, looked up): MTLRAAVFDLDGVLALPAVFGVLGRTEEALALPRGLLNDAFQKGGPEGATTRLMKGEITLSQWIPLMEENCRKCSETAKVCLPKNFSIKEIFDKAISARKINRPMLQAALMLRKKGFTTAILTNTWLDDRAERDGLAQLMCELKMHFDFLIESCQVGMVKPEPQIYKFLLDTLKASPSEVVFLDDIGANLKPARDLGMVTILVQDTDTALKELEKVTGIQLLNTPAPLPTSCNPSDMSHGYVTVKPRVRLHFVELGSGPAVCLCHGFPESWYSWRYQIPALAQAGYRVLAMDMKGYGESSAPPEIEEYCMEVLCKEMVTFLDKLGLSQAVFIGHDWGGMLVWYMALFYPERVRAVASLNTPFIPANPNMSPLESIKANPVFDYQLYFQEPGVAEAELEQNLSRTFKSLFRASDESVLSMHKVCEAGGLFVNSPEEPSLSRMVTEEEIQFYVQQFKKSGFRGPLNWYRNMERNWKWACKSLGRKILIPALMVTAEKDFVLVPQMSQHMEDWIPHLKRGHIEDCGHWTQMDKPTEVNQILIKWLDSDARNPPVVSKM
# sEH activator: increases human soluble epoxide hydrolase activity; P34913; purified human sEH enzymatic activity, activator screen; activation, % at 2 µM; actives 0.04% (n = 91,000); AID 717; in the data active = activation above about 37%
# Measles CPE: protection of cells from measles virus | protection (pct of control), % at 4 µM | AID 841 | Measles virus-infected cells, CPE protection, absorbance | actives 1.5% (n = 140,000); in the data active = protection mostly above about 24%, no sharp cut-off; inactive = mostly below about 26%
# SDO1 yeast rescue: compounds rescuing growth of sdo1-depleted yeast, bone marrow failure model | S. cerevisiae sdo1-depleted JHY4D growth rescue, OD600 30 h; hits give high values; pdr5 snq2 efflux-pump mutant strain | z-score at 10 µM | actives 0.21% (n = 140,000) | AID 817;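 active = z-score above 3 at both the 24 hr and the 30 hr optical density reads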;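 note: z-score against mean and SD of all compound wells on the same plate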
# Starred values were filed as active, the others as inactive; . = no result shown. Compounds with a hit are over-represented: about 1.9% of the library has one in this group of screens.
SMILES,sEH inhibitor,sEH activator,Measles CPE,SDO1 yeast rescue
Cc1cc(NC(=O)CCN2C(=O)C3C4C=CC(C4)C3C2=O)c2ccccc2n1 (configuration not stated),.,.,45*,-0.33
Cc1cc(/C=N/NC(=O)c2cccs2)c(C)n1-c1ccccc1,18,-17,77*,-0.23
CCc1ccc(-n2c(C)cc(/C=N/NC(=O)OC)c2C)cc1,.,.,6,-0.56
c1ccc(CCn2c3ccccc3c3nnc(SCc4ccc5nonc5c4)nc32)cc1,1,2,24*,0.41
COc1ccc(/C=C2/SC(=O)N(CCNC(=O)C3CCCN3C(=O)c3cccs3)C2=O)cc1 (configuration not stated),.,.,42*,0.37
CCc1cccc(CC)c1NC(=S)N1CCn2cccc2C1c1cccnc1 (configuration not stated),.,.,5,0.88
CCn1ncc(C2=NOC(C(=O)Nc3ccc4c(c3)OCO4)C2)c1C (configuration not stated),.,.,6,0.14
O=C1Nc2cc(S(=O)(=O)N3CCCC3)ccc2N2CCCC12 (configuration not stated),2,0,5,-0.17
Cc1ccc(N(Cc2ccc(C(=O)NC3CCCCC3)cc2)S(C)(=O)=O)cc1C,31,-32,103*,-0.7
C=CCN1C(=O)CSc2ccc(C(=O)NCCC3=CCCCC3)cc21,89*,-89,10,-0.87
CCCNC(=O)[C@H](Cc1c[nH]c2ccccc12)NC(=O)c1ccccc1Cl,.,.,32*,0.1
CN1c2ccccc2C(O)=C(C(=S)Nc2ccccc2)S1(=O)=O,.,.,6,1.3
Cn1c(NCc2ccccc2)nc2c1c(=O)n(Cc1ccc(Br)cc1)c(=O)n2C,.,.,13,-2
CCCC(=O)Nc1ccc(C(=O)O)cc1NC(=O)CCC,-11,6,6,0.16
CN(Cc1ccccc1)c1ncnc2c1cnn2-c1ccccc1,-2,3,11,-0.62
O=C(NCC1CCCO1)C(c1cccs1)N(C(=O)c1ccc(-c2ccccc2)[nH]1)C1CCCC1 (configuration not stated),.,.,51*,-0.81
CCOc1ccc(N2C(=O)CC(N(C)Cc3ccccc3)C2=O)cc1 (configuration not stated),.,.,3,1.4
CCS(=O)(=O)c1ccc(C(=O)Nc2cccc(Cl)c2)c(Cl)c1Cl,-19,16,2,-1.6
CC(NC(=O)c1ccc([N+](=O)[O-])cc1[N+](=O)[O-])c1ccc(-c2ccccc2)cc1 (configuration not stated),.,.,40*,-1.5
O=C1N(c2cccc3ccccc23)C(c2ccccc2)N2CCCN12 (configuration not stated),.,.,20*,0.84
O=C(NC(=S)N1CCCc2ccccc21)c1ccccc1,9,-7,26*,0.34
O=C(O)CCCC(=O)Nc1cccc(C(F)(F)F)c1,.,.,22,0.89
CCN1C(=O)CSc2ccc(C(=O)NCc3ccc(OC)cc3)cc21,69,-68,36*,0.91
CCOC(=O)C1CCCN(C(=O)CCn2nc(-c3ccccc3)ccc2=O)C1 (configuration not stated),1,-2,6,-0.84
COc1cc(-c2nnc(COC(=O)C3c4ccccc4Oc4ccccc43)o2)cc(OC)c1OC,10,-11,8,-0.81
SMILES,sEH inhibitor,sEH activator,Measles CPE,SDO1 yeast rescue
CC(Cc1cccs1)NC(=O)Nc1ccc(Cl)cc1 (configuration not stated),87*,-86,15,-0.51
COc1ccc(OC)c(NC(=O)COC(=O)CSc2ccc(Cl)cc2)c1,.,.,18*,0.92
COC(=O)[C@@H](NC(=O)Nc1ccc(C(C)=O)cc1)C(C)C,4,-5,104*,0.82
Cc1ccc(C2N(c3nccs3)C(=O)C3CCCN32)cc1 (configuration not stated),2,0,2,-0.32
O=C1c2ccccc2C(=O)N1CCc1ccccn1,1,4,3,-0.17
Cc1cc2nc(C3CCN(CC4COc5ccccc5O4)CC3)[nH]c2cc1C (configuration not stated),14,-15,15,-1.4
Cc1ccc(S(=O)(=O)c2cc3ccccc3oc2=Nc2ccc3c(c2)OCO3)cc1,-7,9,25*,-0.78
O=[N+]([O-])c1cc(S(=O)(=O)Nc2ccccc2)ccc1NCc1cccnc1,.,.,14,0.81
Cc1cc(C(=O)CN2C(=O)NC3(CCCc4ccccc43)C2=O)c(C)n1C (configuration not stated),-8,7,5,-0.08
O=C(NC1CCCCC1)N1CCCC(c2nc(-c3cccs3)no2)C1 (configuration not stated),96*,-96,9,0.09
Nc1ccc(C(=O)OCC(=O)N2c3ccccc3Sc3ccccc32)cc1[N+](=O)[O-],.,.,33*,-1.2
Nc1nc(CN2CCN(c3ccccc3)CC2)nc(N2CCCc3ccccc32)n1,-11,10,87*,-0.66
COc1ccc(CNc2nc3nc(C)cc(C)n3n2)cc1,-6,9,9,-0.2
CC(=O)Nc1ccccc1C(=O)C(=O)Nc1cccc(F)c1,-43,39*,.,.
O=CN(CCN(C=O)CN1CCCCC1)CN1CCCCC1,.,.,12,-0.45
O=C(CSc1ncccn1)Nc1ccc(N2CCOCC2)cc1,-4,5,2,0.52
Cn1c(SCC#N)nnc1-c1cccnc1,.,.,3,1.7
CN1CCN(CCCNC(=O)Nc2cccc3ccccc23)CC1,19,-20,44*,0.86
CC(C)CNC(=O)c1ccc(NC(=O)c2cccs2)cc1,.,.,5,-0.83
O=C1c2ccccc2C(=O)N1CSc1nnc2c3ccccc3n(CCc3ccccc3)c2n1,14,-13,34,0.25
COC(=O)c1ccc(Cn2nc(C(F)(F)F)cc2C)cc1,8,-5,5,-0.24
CCCc1cc(-c2nc(-c3ccc(Cl)cc3)cs2)ccn1,11,-11,5,-1.2
CC(=O)NS(=O)(=O)c1ccc(NC(=O)C(Sc2ccccc2)c2ccccc2)cc1 (configuration not stated),-17,16,17,0.67
Cc1ccc2nc(Cl)c(CN(C(=O)c3cnccn3)C3CCCCC3)cc2c1,7,-4,6,-0.6
Cc1ccccc1NC(=O)c1ccc(CSc2ncccn2)cc1,-17,15,45*,-0.24
SMILES,sEH inhibitor,sEH activator,Measles CPE,SDO1 yeast rescue
COc1ccc(C2C(C(=O)O)CC(=O)N2C2CCCCC2)cc1 (configuration not stated),3,2,48*,-0.42
c1ccc(Cc2nnc3sc(-c4ccccn4)nn23)cc1,0,4,62*,-0.11
CC(Cc1cccs1)NC(=O)Nc1ccc(Cl)c(Cl)c1 (configuration not stated),90*,-90,2,-3.1
O=C(c1ccc(Cl)cc1)N1CCC(O)(CSc2ccccc2)CC1,.,.,4,-0.71
O=C(CSc1ncnc2sc3c(c12)CCCC3)c1ccco1,2,-3,46*,-1.1
Cn1c(=O)c2c(ncn2CC(=O)NCc2cccnc2)n(C)c1=O,-2,1,39*,-0.1
O=C(O)c1ccnc(Cl)c1,.,.,25*,1
O=C1N=C(c2ccccc2)S/C1=C\c1cccs1,4,-8,5,-1.3
O=C(Nc1nc2nc(-c3ccccc3)cc(-c3ccccc3)n2n1)c1ccco1,-15,15,9,-0.9
COc1ccc(NC(=O)C2CCN(S(C)(=O)=O)CC2)cc1,2,0,4,0.17
CCCCN(C(=O)NC(=O)Nc1ccccc1OC)S(C)(=O)=O,-20,19,28*,0.51
CC1Cc2nc(SCC(=O)Nc3ccc(F)cc3F)n(C)c(=O)c2S1 (configuration not stated),-20,19,41*,-2.2
